Measurements taken from ChEMBL document CHEMBL3988442, “University of Dundee, Small-Polar-MMV Screening Library” (2021).
Out of some 48,000 compounds screened, about 13,000 (27%) showed an effect of 50% or more. Some of the results follow.

System: Wolbachia pipientis
Assay: Anti-Wolbachia Cell-Based Screen
Type: functional
Parameters: scale not given: in the data most compounds retested in dose-response had high values
Settings: 5 µM

| SMILES | Percent Effect [%] |
| --- | --- |
| COc1cccc(CNC(C)Cn2cccn2)c1OC.Cl (stereo not drawn) | 8.103 |
| CNC(=O)[C@@H]1C[C@H]2CN(c3ncccn3)C[C@H]2N1C(C)C.O=C(O)C(F)(F)F.O=C(O)C(F)(F)F | -5.727 |
| O=C(O)C(F)(F)F.O=C(O)C(F)(F)F.c1cnc(N2CCCC3(CCN(CC4CC4)C3)C2)nc1 (stereo not drawn) | -2.531 |
| Cc1ccccc1CNCC(O)c1ccc(OC(C)C)cc1 (stereo not drawn) | 14.53 |
| Cc1noc(CN2CC=C(c3cnn(C4CCS(=O)(=O)C4)c3)CC2)n1 (stereo not drawn) | -14.25 |
| O=C(O)C(F)(F)F.O=C(O)C(F)(F)F.O=C1CC2(CCN(Cc3cccnc3)C2)CN1c1cccc(F)c1 (stereo not drawn) | 15.74 |
| COc1cc(N2CC[C@@H]3[C@@H](CC2)OCCN3CC2CC2)ncn1 | 103 |
| Cc1ccc(N2CCCN(C(=O)c3cn(C)c4ccccc34)CC2)nn1 | 7.774 |
| CCCn1ncc(CN2CCCC(C(=O)c3ccc(Cl)cc3C)C2)c1C (stereo not drawn) | -13.45 |
| O=C1CCCN1CCN1CC=C(c2cnn(C3CCS(=O)(=O)C3)c2)CC1 (stereo not drawn) | -11.25 |
| CS(=O)(=O)N1CCC(C(=O)N2CCC3(CC2)OCCCO3)CC1 | 6.012 |
| Cc1noc(C)c1CN1C(=O)[C@H]2CC[C@@H]1CN(Cc1ncc[nH]1)C2 | -9.267 |
| O=C(O)C(F)(F)F.O=C(O)C(F)(F)F.c1ccc(CN2CCN3C[C@H](Oc4cncnc4)C[C@H]3C2)nc1 | 117.2 |
| Cc1cnc(N2CCN3C[C@H](OCc4ccccn4)C[C@H]3C2)nc1.O=C(O)C(F)(F)F.O=C(O)C(F)(F)F | 0.855 |
| Cc1ccnc(OC[C@@]23CCO[C@@H]2CCN(C2CCC2)C3)n1.O=C(O)C(F)(F)F | -3.433 |
| CNC(=O)c1ccc2c(c1)C1(CCN(CCOC)CC1)C(=O)N2.O=C(O)C(F)(F)F | 94.3 |
| CC(C)(C)c1cn(C[C@H]2CC3CCN2C[C@@H]3C(=O)NC2CC2)nn1 (stereo partly drawn) | 12.02 |
| O=C1CSC(c2ccsc2)c2sccc2N1 (stereo not drawn) | 0.8024 |
| CC(=O)N1CC[C@H]2N(C)CC[C@@]2(C(=O)Nc2cccnc2)CC1 | 115.3 |
| O=S1(=O)C[C@@H]2[C@H](C1)N(Cc1ncc[nH]1)CCN2Cc1cccnc1 | -2.711 |
| CCCc1nc(N2CCCC3(CCNC3)C2)c2cnn(C)c2n1 (stereo not drawn) | -0.0368 |
| O=C(O)C(F)(F)F.O=C(O)C(F)(F)F.c1cnc(N2CCC3(COCCN(CC4CC4)C3)C2)nc1 (stereo not drawn) | -6.749 |

| SMILES | Percent Effect [%] |
| --- | --- |
| Cn1nc(CN2CCCCC(N)C2)c2c(Cl)cccc21 (stereo not drawn) | -4.304 |
| Cc1cccc(CN2CC[C@H]3[C@H]2CCN3C(=O)c2cnn(C)c2)n1.O=C(O)C(F)(F)F.O=C(O)C(F)(F)F | -8.772 |
| O=C(c1ccc(-n2ccnc2)nc1)N1CCN2CCCCC2C1 (stereo not drawn) | -5.274 |
| O=C(C[C@@H]1COC[C@H]2CN(C3CCC3)C[C@@H]12)NCc1cccnc1.O=C(O)C(F)(F)F.O=C(O)C(F)(F)F | 108.6 |
| CC(C)N1CCC(N(C)c2ccnc(N(C)C)n2)CC1 | 15.64 |
| O=c1[nH]ccn1CCCN1CC=C(c2cnn(-c3ccccc3)c2)CC1 | 2.052 |
| C[C@@H]1CN(Cc2cccnc2)C[C@]1(C)O | 104.9 |
| COCC1CC2(CCN(c3cccc(C)n3)CC2)CN1C(C)C.O=C(O)C(F)(F)F.O=C(O)C(F)(F)F (stereo not drawn) | 94.82 |
| CC(C)N1CCO[C@H]2CN(Cc3cc[nH]n3)C[C@H]21.O=C(O)C(F)(F)F.O=C(O)C(F)(F)F | 92.97 |
| COCCNC(=O)C1(c2ccc(C)c(OC)c2)CCCC1 | -0.08716 |
| Cc1ncc2c(c1CNC(=O)C1(C)CCCCO1)CCNC2 (stereo not drawn) | 13.24 |
| O=S1(=O)CCC(n2cc(C3=CCN(CCc4ccccc4)CC3)cn2)C1 (stereo not drawn) | -5.355 |
| CC(=O)N1CC2(CCNCC2)c2cc(C)ccc21 | -30.16 |
| O=C(CC1CC1)N[C@@H]1CN(Cc2cccnc2)C[C@@H]2CCCO[C@@H]21.O=C(O)C(F)(F)F.O=C(O)C(F)(F)F | -3.357 |
| CC(=O)C1(c2ccccc2)CCN(C(=O)C2CNCCO2)CC1 (stereo not drawn) | 2.674 |
| CN(C)c1nccc(N2CCO[C@H]3CN(Cc4ccsc4)C[C@H]32)n1.O=C(O)C(F)(F)F | 12.89 |
| c1cnc(NC[C@H]2OC[C@@H]3CCN(Cc4ccncc4)C[C@@H]32)nc1 | 115 |
| O=C(c1cn(Cc2ccccc2)c2ncccc12)N1CCCCC1 | 137.3 |
| COC[C@H]1CC[C@@H]2[C@@H](CCN2Cc2ccco2)O1.O=C(O)C(F)(F)F | 137.5 |
| CS(=O)(=O)N1CCC(Nc2ccc(C#N)c(C(F)(F)F)c2)CC1 | -23.63 |
| Cc1c(CC(=O)N2CCN(CC(F)(F)F)CC2)nnn1-c1ccccc1 | -7.021 |
